HIF-2a block – blocks HIF-2a reporter activity; inhibition, % at 18.8 µM; 786-0 RCC cells HIF-2a reporter, luciferase luminescence, overnight; 0.72% of 360,000 active;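 active = inhibition of the luminescence signal of 40% or more relative to plate controls, in a single-dose primary screen at 18.75 µM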
CF NFkB inh – cystic fibrosis NF-kB activation inhibition; 0.86% of 360,000 active; inhibition, % at 5 µM; KKLEB NF-kB-GFP reporter, PAF-induced, GFP fluorescence overnight;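 active = at least 50% inhibition at 5 µM, scaled per plate between neutral and stimulator controls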;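 note: PAF is a Pseudomonas aeruginosa culture filtrate used as stimulus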
Peg3 prom inh-1 – inhibitors of Peg3 promoter | HeLa PEG-Prom luciferase reporter, luminescence, overnight | inhibition, % at 20 µM | 1.7% of 360,000 active;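 active = inhibition of at least 50% at 20 µM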
Beta2AR agonist – activates human beta-2 adrenergic receptor causing internalization; response, % (test concentration not listed); P07550; AID 504454; Am2.2-beta2AR cells, FAP receptor internalization, flow cytometry; 0.43% of 340,000 active;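 active = response above a set limit, near 3 SD of response in nonfluorescent compounds, cut at about 42% in these data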
Target sequence (P07550 whole entry, looked up): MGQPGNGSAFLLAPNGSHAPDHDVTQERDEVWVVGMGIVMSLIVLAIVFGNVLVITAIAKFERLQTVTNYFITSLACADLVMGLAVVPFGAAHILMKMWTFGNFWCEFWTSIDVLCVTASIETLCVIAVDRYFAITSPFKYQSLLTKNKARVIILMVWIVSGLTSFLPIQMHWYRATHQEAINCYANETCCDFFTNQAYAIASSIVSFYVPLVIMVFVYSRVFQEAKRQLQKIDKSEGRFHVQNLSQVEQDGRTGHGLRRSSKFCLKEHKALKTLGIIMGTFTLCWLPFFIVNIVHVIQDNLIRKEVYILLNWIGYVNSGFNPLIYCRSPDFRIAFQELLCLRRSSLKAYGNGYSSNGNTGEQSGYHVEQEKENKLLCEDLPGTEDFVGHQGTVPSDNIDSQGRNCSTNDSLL
KKLEB cytotox – reduces viability of KKLEB cystic fibrosis airway cells | activity change (cytotoxicity), % at 5 µM | KKLEB CF airway cells viability, ATPlite luminescence, overnight; active compounds read low; cells stimulated with P. aeruginosa culture filtrate | AID 602141 | 0.36% of 360,000 active;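 active = corrected activity change at or below -50% at 5 µM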
MITF TRPM1 inh – MITF TRPM1 promoter inhibition in SK-MEL-5 cells | inhibition, % at 12.5 µM | AID 488899 | 0.83% of 330,000 active | SK-MEL-5 TRPM1 promoter luciferase, 24 h;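 active = mean inhibition across replicates of 60% or more, whatever share of single replicates reaches that level; inconclusive = some that reach 60%, reason not given; inactive = mean inhibition across replicates below 60%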
Peg3 prom inh-2 – confirmation of Peg3 promoter inhibitors | shares compounds with Peg3 prom inh-1 | HeLa PEG-Prom luciferase reporter, luminescence, overnight | inhibition, % at 20 µM | 84% of 1,300 active;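 active = at 20 µM dose, 40% or more inhibition averaged across four replicates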
Numbers stand for hits; 0 = inactive; ? = inconclusive; - = no result shown; ! = a repeat was not active. An excerpt weighted towards active compounds, which were near 2.8% of everything screened.

SMILES	HIF-2a block	CF NFkB inh	Peg3 prom inh-1	Beta2AR agonist	KKLEB cytotox	MITF TRPM1 inh	Peg3 prom inh-2
CC1=NN(c2nc(-c3ccc(C)cc3)cs2)C(=O)C1N=Nc1ccc(C(N)=O)cc1 (stereo not drawn)	0	76.1	102.4	0	-66.1	101.6	0
COc1ccccc1Nc1nnc(SCc2nnc(-c3cc(OC)c(OC)c(OC)c3)o2)s1	0	0	0	0	0	0	-
CCn1c(/C=C2\C(=O)Nc3ccccc32)nc2ccccc2c1=O	0	0	52	0	0	0	0
O=C(c1cc(-c2cccs2)nn1-c1ccccc1)N1CCN(S(=O)(=O)c2ccccc2)CC1	0	0	57	0	0	0	57
CCOc1cc(NC(=S)NCC2CCCO2)c(OCC)cc1NC(=O)c1ccccc1 (stereo not drawn)	0	0	0	0	0	0	-
COc1ccc(N2CCN(c3ncnc4c3cnn4-c3ccc(C)cc3C)CC2)cc1	0	0	0	0	0	0	-
CC(=O)NC(c1ccc(Cl)cc1)c1ccc2cccnc2c1O (stereo not drawn)	0	0	60	0	0	0	70
COc1cccc(-c2cnc3c(NC=O)cc(-c4cccc(C(=O)N(C)C)c4)cn23)c1	0	0	54.9	-	0	-	54.4
COc1ccccc1N1CCN(CCCNC(=O)Nc2ccccc2C)CC1	0	0	0	0	0	0	-
C#CCN(C[C@@H]1[C@@H](OC(=O)NCc2ccccc2F)[C@@H](OC(=O)NCc2ccccc2F)CN(C(=O)OC(C)C)N1C(=O)OC(C)C)S(=O)(=O)c1ccc(C)cc1	0	0	0	-	0	-	-
COC(=O)C1=C(C)N(Cc2ccccc2)C(=NCc2cccc(Cl)c2)N[C@H]1c1ccccc1	0	0	101	0	0	0	98
CCCOc1ccccc1NC(=O)/C=C/c1ccc(OC)c(S(=O)(=O)N2CCOCC2)c1	0	0	0	-	0	-	-
Cc1oc2c(c1C(=O)O)C(=O)c1ccccc1C2=O	0	0	0	0	0	0	-
CC1=NN(c2ccccc2)C(=O)/C1=C/C=C/c1ccccc1	68	0	113	0	0	69	0
Cc1cc(-n2c(SCC(=O)Nc3ccc(F)c(F)c3)nc3n[nH]c(C)c3c2=N)ccc1Cl	0	0	83.7	0	0	0	58.7
O=C1NC[C@@H](c2ccccc2)OC(=O)[C@H](Cc2ccc(F)cc2)C/C=C\C[C@H]1CC(=O)N(CCO)Cc1ccccc1	0	0	0	0	0	0	-
CCCCN1C(=O)C(CC(=O)NCC2CCCCC2)CC(C(=O)N(C(C)C)C(C)C)=C1C (stereo not drawn)	0	0	0	-	0	-	-
CC1(C(=O)NCCC(F)(F)F)Cc2c(-c3ccccc3)ccnc2O1 (stereo not drawn)	0	0	0	-	0	-	-
COc1cccc(NC2=C(NCCO)C(=O)c3ccccc3C2=O)c1	0	0	0	0	0	0	-
COc1ccccc1C1c2ccc3ccccc3c2Oc2ncn(CCCO)c(=N)c21 (stereo not drawn)	0	0	102	0	0	62	97
Cc1ccc(CNC(=O)c2cc3c(=O)n4ccccc4nc3n(Cc3ccco3)c2=N)cc1	0	0	0	0	0	0	-
NC(Cc1ccc(F)cc1)c1csc(Nc2cc(Oc3ccccc3)ncn2)n1 (stereo not drawn)	0	0	79	-	0	-	83
COc1ccc(-c2cc(NC=O)c3ncc(-c4cccc(C(=O)N(C)C)c4)n3c2)cn1	0	0	0	-	0	-	-
CCOC(=O)C1=CCN(S(=O)(=O)c2ccc(C)cc2)C1c1cccc(C)c1 (stereo not drawn)	0	0	0	-	0	-	-
CCN1CCc2c(sc(NC(=O)c3ccc(S(=O)(=O)N4CCOCC4)cc3)c2C(=O)OC)C1	0	0	76	0	0	0	0
SMILES	HIF-2a block	CF NFkB inh	Peg3 prom inh-1	Beta2AR agonist	KKLEB cytotox	MITF TRPM1 inh	Peg3 prom inh-2
CCNC(=O)C1(C)CCN(Cc2ccccc2C#N)C1 (stereo not drawn)	0	0	0	-	0	-	-
O=C1CN(C(=O)COc2ccc(Cl)c(Cl)c2)c2ccccc2N1	0	0	0	0	0	0	-
COc1ccc(CC(N)c2csc(Nc3cccc(OC)n3)n2)cc1 (stereo not drawn)	0	0	70	-	0	-	96
COc1cc(CNC(C)(C)CO)cc(Br)c1OCc1ccc(Cl)cc1	0	0	81	0	0	0	91
N=c1n(CCN2CCCCC2)c2ccccc2n1CC(O)c1ccc(Cl)c(Cl)c1 (stereo not drawn)	0	0	117	0	0	?	100
CCC1CSC(Nc2ccc(C(=O)/C=C/c3ccc(Br)cc3)cc2)=N1 (stereo not drawn)	0	0	0	0	0	0	-
COc1ccccc1S(=O)(=O)N(C)C[C@@H]1Oc2ncc(-c3ccc(C)cc3)cc2C(=O)N([C@H](C)CO)C[C@@H]1C	0	0	0	-	0	-	-
O=S(=O)(/N=C(/Sc1ccccc1)c1ccccc1)c1ccccc1	0	0	60	0	0	?	75
CCOc1ccc(OCc2cccc(C(=O)O)c2)cc1	89	0	100	0	0	93	96
COc1ccc(CC(=O)N(Cc2ccccc2)c2ccccc2)cc1S(=O)(=O)N1CCOCC1	0	0	56	0	0	0	47
COCC(=O)N[C@H]1CC[C@@H](CC(=O)OC)O[C@@H]1CO	0	-	-	-	-	-	-
Cc1cc(O)c(C(=O)/C=C/c2cccc([N+](=O)[O-])c2)c(=O)o1	0	0	0	0	0	0	-
O=S(=O)(c1ccc(NC(=S)N2CCCCC2)cc1)N1CCCCC1	0	0	0	-	0	-	-
C=C(C)CN1CCN(c2c(CCC#N)c(C)c(C#N)c3nc4ccccc4n23)CC1	0	0	82	0	0	0	41
CC(C)C(=O)NC(=S)Nc1ccccc1N1CCN(C(=O)c2ccccc2)CC1	0	0	58	0	0	0	40
CCOC(=O)/C(=C/c1ccc(OC(=O)c2ccncc2)cc1)C(C)=O	0	0	0	0	0	0	-
Cc1cc(C)cc(NS(=O)(=O)c2ccc3[nH]cc(C(=O)NCc4ccco4)c(=O)c3c2)c1	0	0	55	0	0	0	71
C/C(=N\N=C(N)N)c1ccc(Cl)c(Cl)c1	0	0	105	0	0	0	83
Clc1ccc2c(N/N=C/c3cccnc3)ccnc2c1	0	0	0	0	0	0	-
CN(C)C(=O)c1cccc(-c2cnc3c(NC=O)cc(-c4cccc(C(F)(F)F)c4)cn23)c1	0	0	56.6	-	0	-	61.2

Assay outcomes as filed in PubChem BioAssay.
